An excerpt weighted towards active compounds, which were near 4.7% of everything screened.
SKKanGAS inh: S. pyogenes SKKanGAS growth inhibitors in kanamycin, primary screen, streptokinase expression inhibitor project, SKKanGAS strain, BacTiter-Glo luminescence; 6 h; inhibition, % at 7.5 µM; 300,000 tested, 1.3% active;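 active means mean replicate score, as percent of positive control median, at least 50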;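 further: strain carries kanamycin resistance gene driven by streptokinase promoter and grows in 40 µg/ml kanamycin; loss of luminescence reflects streptokinase promoter inhibition or plain growth inhibition; 0% = median of DMSO wells and 100% = positive control at its reference dose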
tim23-1 inh: growth inhibitors of tim23-1 mutant yeast, primary screen, luminescence, uHTS | S. cerevisiae tim23-1 growth, BacTiter-Glo luminescence, 24 h | inhibition, % at 20 µM | 330,000 tested, 1.3% active | AID 463212, 2010;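 active means growth inhibition of the mutant yeast at or above 50%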;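 further: temperature-sensitive mutant grown at 25 °C; plate controls were DMSO-treated mutant yeast for no effect and medium wells lacking yeast for full effect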
tim10-1 inh: growth inhibitors of tim10-1 mutant yeast, primary screen, luminescence, uHTS. S. cerevisiae tim10-1 ts strain growth, BacTiter-Glo, 24 h. inhibition, % at 20 µM. 330,000 tested, 2.2% active;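 active means inhibition of at least 40%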;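 further: mutant grown at 25 °C; 0% = DMSO wells with yeast and 100% = wells holding no yeast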
TIM10 inh: growth inhibitors of isogenic TIM10 control yeast, primary screen, counter-screen for tim10-1 yeast inhibitor project, luminescence, uHTS. AID 463195, 2010. S. cerevisiae TIM10 strain growth, BacTiter-Glo luminescence, 24 h. 330,000 tested, 1.4% active. inhibition, % at 10 µM;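 active means inhibition of 40% or more at the single tested concentration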;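 further: wild-type TIM10 isogenic control strain grown at permissive 25 °C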
EBI2 antag: EBI2 receptor antagonists, beta-arrestin recruitment, primary screen, cell-based, luminescence, 7a,25-OHC stimulation, uHTS | G-protein coupled receptor 183 (Homo sapiens), P32249 | 7a,25-OHC stimulated | inhibition, % at 5 µM | 360,000 tested, 0.81% active; in the data active means inhibition above about 38%;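 further: enzyme fragment complementation signal reports receptor beta-arrestin coupling in cells; 0% = agonist plus DMSO wells and 100% = wells without agonist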
Target sequence (P32249 whole entry, looked up, the tested form may be a part): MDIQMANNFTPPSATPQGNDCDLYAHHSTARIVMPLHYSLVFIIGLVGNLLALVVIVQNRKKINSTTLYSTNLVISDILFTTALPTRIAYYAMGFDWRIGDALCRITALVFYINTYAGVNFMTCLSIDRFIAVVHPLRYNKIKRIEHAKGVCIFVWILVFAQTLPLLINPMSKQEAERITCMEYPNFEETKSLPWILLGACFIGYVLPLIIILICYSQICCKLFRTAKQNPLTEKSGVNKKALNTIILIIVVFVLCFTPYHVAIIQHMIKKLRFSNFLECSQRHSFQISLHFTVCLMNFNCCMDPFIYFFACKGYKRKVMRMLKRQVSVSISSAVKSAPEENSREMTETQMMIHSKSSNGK
PfHsp90 yeast 2: growth inhibition of PfHsp90-expressing yeast, primary screen, antimalarial PfHsp90 inhibitor project, S. cerevisiae, BacTiter-Glo luminescence, single point, set 2 | BacTiter-Glo ATP, 48 h; yeast lacking PDR1 and PDR3 efflux regulators | inhibition, % at 9.4 µM | AID 504621, 2011 | 310,000 tested, 0.32% active;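 active means every replicate shows inhibition above about 80%, whatever the replicate mean, limit read from the data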;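 further: 0% = DMSO neutral controls and 100% = 20 µM radicicol positive controls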
tim10-1 confirm: growth inhibitors of tim10-1 mutant yeast, confirmation, single concentration, luminescence, S. cerevisiae. shares compounds with tim10-1 inh. S. cerevisiae tim10-1 ts strain growth, BacTiter-Glo, 24 h. inhibition, % at 20 µM. 7,400 tested, 56% active. AID 463213, 2010;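 active means inhibition of yeast growth at or above a set limit in either of two repeat tests at 20 µM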;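 further: tim10-1 mutant grown at permissive 25 °C to find synthetic lethal compounds; 0% = DMSO yeast wells and 100% = medium wells without yeast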
tim10 confirm: growth inhibitors of wild-type TIM10 yeast, confirmation, counter-screen for tim10-1 synthetic lethality project, single concentration, luminescence, S. cerevisiae | 4,600 tested, 63% active | S. cerevisiae tim10 strain growth, BacTiter-Glo luminescence, 24 h | shares compounds with TIM10 inh | AID 463215, 2010 | inhibition, % at 10 µM;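 active means inhibition of yeast growth at or above a set limit in either of two replicates at 10 µM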;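 further: this counterscreen used the strain with wild-type TIM10; 0% = yeast with DMSO and 100% = medium wells lacking yeast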
* marks the source's active call; other numbers are inactive results; · = not tested or not shown.

SMILES	SKKanGAS inh	tim23-1 inh	tim10-1 inh	TIM10 inh	EBI2 antag	PfHsp90 yeast 2	tim10-1 confirm	tim10 confirm
CC1C/C(=C/c2ccncc2)C(=O)/C(=C/c2ccncc2)C1 (centres undefined)	0	-8	44*	84*	8	98*	39*	89*
O=c1c(Cl)c(N2CCOCC2)cnn1-c1ncc(C(F)(F)F)cc1Cl	6	11	19	-5	1	-17	·	·
O=C(c1ccc(-c2ccc([N+](=O)[O-])cc2)o1)N1CCCC(C(F)(F)F)C1 (centres undefined)	-5	44	64*	43*	13	·	55*	48*
CC(=O)N1CC=CC1(CC(C)C)C(=O)NCCN1CCOCC1 (centres undefined)	2	-7	-17	0	1	10	·	·
CCC(=O)N1CCN(c2ccnc3cc(Cl)ccc23)CC1	15	2	2	14	-1	-7	·	·
O=C(CSc1nnc(NC(=O)c2ccccc2F)s1)NCc1ccco1	-8	17	2	-8	-9	1	·	·
CSc1cccc(NC(=S)N(CCC(C)C)C(C)c2ccncc2)c1 (centres undefined)	20	21	11	-8	3	-9	·	·
COc1ccc(CNC(=O)Cc2cccs2)cc1	-3	-3	-20	-10	-2	-14	·	·
CCOc1ccccc1C(=O)N1CCN(c2ccc(C(F)(F)F)cn2)CC1	3	25	19	7	9	0	·	·
Cc1cccc(C(=O)/C=C2/c3ccccc3CC(C)(C)N2C)c1	-2	36	38	31	6	6	·	·
Cc1ccc2nc(N3CCN(Cc4nnnn4Cc4ccccc4)CC3)c(C#N)cc2c1	14	32	58*	51*	4	-41	54*	-14
COC(=O)/C=C/c1ccc(OC(=O)OC)c(OC(=O)OC)c1	-2	·	·	·	-4	4	·	·
CCC(=O)Nc1cccc(C(=O)/C=C/c2cccs2)c1	2	35	46*	42*	-13	-7	24	18
CC(C)c1onc(C(=O)Nc2cccc(Cl)c2)c1[N+](=O)[O-]	6	37	45*	41*	-8	-7	37*	39*
Cc1sc(NC(=O)CSc2n[nH]c(N)n2)c(C#N)c1C	·	·	·	·	11	-1	·	·
Cc1cc(NCc2ccccc2)nc(-c2ccccc2O)n1	17	47	64*	66*	18	·	49*	46*
C/C(=N\Nc1ncc(Cl)cc1Cl)c1ccc(C#N)cc1	-1	-1	6	22	9	0	·	·
CCCCCn1c(C(Cc2ccccc2)NC(=O)COC)nc2ccccc21 (centres undefined)	-4	28	26	17	5	10	·	·
COC(=O)c1sccc1N/N=C/c1cccc(Oc2ccccc2)c1	-3	-10	-8	2	28	-14	·	·
Cc1cccc(C)c1NC(=O)CNC(=O)CNC(=O)c1ccc2c(c1)OCO2	0	-11	-30	8	-8	-12	·	·
CCc1nc2ccc(C(=O)NCCCn3ccnc3)cn2c1N(C)C(=O)COc1ccccc1	·	·	·	·	0	·	·	·
O=C(CNc1cccc(C(F)(F)F)c1)N/N=C/c1cccc(Br)c1	7	18	44*	49*	14	-28	24	-28
CCCC1CC(C)(c2csc(Nc3ccc(OCC)cc3)n2)OC1=O (centres undefined)	6	48	40*	48*	30	-12	30	46*
CCc1cccc2sc(N3CCN(C(=O)c4ccc([N+](=O)[O-])o4)CC3)nc12	59*	8	79*	58*	5	8	74*	89*
Cc1cc(C)c(C(=O)C2OC(=O)C(C)(C)C(=O)C2(C)C)c(C)c1 (centres undefined)	-6	35	35	16	1	·	·	·
SMILES	SKKanGAS inh	tim23-1 inh	tim10-1 inh	TIM10 inh	EBI2 antag	PfHsp90 yeast 2	tim10-1 confirm	tim10 confirm
COCC(=O)Nc1c(C(=O)Nc2ccc3c(c2)OCO3)oc2ccccc12	-10	6	-12	0	-6	0	·	·
CC(C)CCOP(=O)(c1ccc(N(C)C)cc1)C(O)c1ccccc1F (centres undefined)	-5	29	32	50*	-7	3	·	41*
CCC(C)NS(=O)(=O)c1ccc(S(=O)(=O)N2CCCC3(CCCCC3)C2)cc1 (centres undefined)	4	20	14	8	1	·	·	·
C/C(=N\N=c1/sc2ccccc2n1C)c1ccccn1	0	37	43*	43*	7	5	35*	-13
CCCCCCN1C=CC=C/C1=C\C=C(C#N)C#N	-3	28	30	30	8	0	·	·
COc1ccc(-c2csc(NCCn3c(C)nc4cc(C(F)(F)F)ccc43)n2)cc1	·	47	15	13	12	4	·	·
COc1ccc(C(=O)Nc2ccc(S(=O)(=O)N3CCCC3)cc2)cc1	-1	37	55*	45*	8	23	31	33*
Cc1ccc(Nc2nnc(SCC(=O)c3ccc(Br)s3)s2)c(C)c1	29	38	43*	46*	-7	-19	34*	-7
CCOC(=O)C1(S(=O)(=O)c2ccc(Cl)cc2)CCN(Cc2ccc(Cl)cc2)CC1	12	49	48*	42*	12	0	28	34*
CCC(/C=C1\Sc2ccc(OC)cc2N1CC)=C\c1sc2ccc(OC)cc2[n+]1CCCS(=O)(=O)[O-]	22	33	50*	45*	-10	21	43*	13
Cc1cccc(OCCCOc2cccc3cccnc23)c1C	58*	48	46*	47*	24	-12	20	39*
CCN1CCCC1CNC(=O)c1cc(COc2ccc(C)c(C)c2)on1 (centres undefined)	4	-25	-2	4	-2	8	·	·
COc1ccc(C(=O)NC(=S)N2CCN(c3ccccc3O)CC2)cc1	·	37	19	17	4	-16	·	·
CC1CCCN(C(=O)c2ccc([N+](=O)[O-])o2)C1 (centres undefined)	-2	41	57*	46*	-8	2	40*	40*

Compound activity from PubChem BioAssay.
